Laboratory results taken from PubChem BioAssay (Tox21).
Records with an inconclusive call do not appear. Active and inactive are the calls of the source. Unless noted, calls come from the whole dose curve.

Experiments:
[1] = Nuclear factor erythroid 2-related factor 2/antioxidant responsive element (Nrf2/ARE) small molecule agonists: qHTS cell viability counter screen in human keratinocytes (AID 1919968; active = well fitted curve in the direction sought with a large enough effect in the repeat runs; an effect the other way counts as inactive or inconclusive; note: nearly all actives have a fitted effect of over 55% in size)
Method in brief: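 Parallel cytotoxicity read: KeratinoSens HaCaT cells, compound treatment 23 h, viability by CellTiter-Fluor fluorescence 1 h post-reagent.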

[2] = Nuclear factor erythroid 2-related factor 2/antioxidant responsive element (Nrf2/ARE) small molecule agonists: luciferase reporter gene qHTS assay in human keratinocytes (AID 1919969); note: nearly all actives have a fitted effect of over 35% in size
[3] = target: Gonadotropin-releasing hormone receptor (Homo sapiens) (UniProt P30968); assay: Human gonadotropin-releasing hormone receptor (GnRHR) small molecule agonists, calcium flux assay in GnRHR-HEK293 cells (AID 1920063); note: nearly all actives have a fitted effect of over 35% in size
Gonadotropin-releasing hormone receptor (Homo sapiens), sequence (P30968 whole entry, looked up): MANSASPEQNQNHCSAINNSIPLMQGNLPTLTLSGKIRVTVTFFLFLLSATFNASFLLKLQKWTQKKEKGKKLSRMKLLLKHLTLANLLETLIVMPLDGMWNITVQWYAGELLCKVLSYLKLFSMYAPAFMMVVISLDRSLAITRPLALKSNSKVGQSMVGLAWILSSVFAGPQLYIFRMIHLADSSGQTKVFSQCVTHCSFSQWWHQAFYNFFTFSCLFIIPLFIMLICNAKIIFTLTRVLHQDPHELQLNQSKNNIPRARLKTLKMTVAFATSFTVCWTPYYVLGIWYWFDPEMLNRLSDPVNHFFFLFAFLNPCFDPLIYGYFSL
Method in brief: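 Calcium flux, agonist mode, human GnRHR stably integrated in HEK293; dye 1 h at 37 C before compound; Ex/Em=480/540 kinetic read, 3 min; 15 concentrations, triplicate.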

[4] = target: KiSS-1 receptor (Homo sapiens) (UniProt Q969F8); assay: Human kisspeptin (KISS1R) small molecule agonists, calcium flux assay in KISS1R-HEK293 cells (AID 1920064; active = well fitted curve in the direction sought with a large enough effect in the repeat runs; an effect the other way counts as inactive or inconclusive)
KiSS-1 receptor (Homo sapiens), sequence (Q969F8 whole entry, looked up): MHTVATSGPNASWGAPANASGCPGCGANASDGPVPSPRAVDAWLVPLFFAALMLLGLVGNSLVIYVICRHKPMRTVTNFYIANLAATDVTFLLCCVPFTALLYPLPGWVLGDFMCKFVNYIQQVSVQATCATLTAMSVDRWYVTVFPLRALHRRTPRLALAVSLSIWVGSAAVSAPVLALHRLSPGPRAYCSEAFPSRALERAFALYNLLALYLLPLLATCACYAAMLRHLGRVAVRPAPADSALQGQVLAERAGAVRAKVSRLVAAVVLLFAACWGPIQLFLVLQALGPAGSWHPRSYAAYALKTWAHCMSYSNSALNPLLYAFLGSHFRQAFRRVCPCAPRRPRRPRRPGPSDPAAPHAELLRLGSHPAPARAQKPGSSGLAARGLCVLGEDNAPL
Method in brief: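 Triplicate 15-concentration series were applied to dye-loaded human KISS1R HEK293 cells, and agonist-evoked calcium fluorescence was captured for 3 min.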

[5] = G protein-coupled receptor (GPCR) small molecule agonists, calcium flux assay: HEK293 wild type cell line counter screen (AID 1920065)
Method in brief: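 Non-specific calcium responders were flagged by adding DMSO-dissolved compounds to dye-loaded cells and reading 480/540 nm fluorescence each second for 3 min; ATP served as positive control.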

[6] = p53 small molecule agonists, cell-based qHTS assay with human liver microsomes (AID 1963577);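 note: p53 response element beta-lactamase reporter cells with liver microsomes plus NADPH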
Method in brief: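 Steps: plate p53RE-bla cells, incubate 5 h at 37 C; add compound in DMSO; add microsomes (0.5 mg/mL final) and NADPH (0.5 mg/mL final); incubate 16 h at 37 C; add LiveBLAzer, 2 h RT; read fluorescence.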

[7] = p53 small molecule agonists, cell-based qHTS assay with rat liver microsomes (AID 1963578)
Method in brief: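 Metabolic activation is supplied by rat liver microsomes with NADPH (each 0.5 mg/mL final). p53RE-bla cells incubate with compound 16 h at 37 C; reporter activity is measured by LiveBLAzer fluorescence.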

[8] = p53 small molecule agonists, cell-based qHTS assay with human liver microsomes: qHTS cell viability counter screen (AID 1963579); note: nearly all actives have a fitted effect of over 45% in size
Method in brief: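 After the 460/530 nm beta-lactamase read, CellTiter-Glo was added to the same wells and luminescence measured after 30 min at room temperature, giving viability of p53RE-bla cells treated 16 h with compounds plus microsomes and NADPH.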

[9] = p53 small molecule agonists, cell-based qHTS assay with rat liver microsomes: qHTS cell viability counter screen (AID 1963580); note: nearly all actives have a fitted effect of over 45% in size
Method in brief: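 Rat liver microsome (0.5 mg/mL final) and NADPH (0.5 mg/mL final) co-incubation with compounds for 16 h at 37 C on HCT-116 p53RE-bla cells; cytotoxicity taken from intracellular ATP luminescence.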

[10] = p53 small molecule agonists, cell-based qHTS assay: qHTS cell viability counter screen (AID 1963581); note: nearly all actives have a fitted effect of over 45% in size
Method in brief: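 Multiplexed with the reporter read, a CellTiter-Glo step (30 min, room temperature) gauges ATP-based viability of HCT-116 p53RE-bla cells after 16 h compound incubation at 37 C.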

[11] = p53 small molecule agonists, cell-based qHTS assay (AID 1963582; active = well fitted activation curve with a large enough effect in the signal ratio in the repeat runs, not every such curve was filed as active; the % refers to the signal ratio)
Method in brief: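 Beta-lactamase reporter cells (p53RE-bla) treated with compounds for 16 h at 37 C; FRET substrate, 2 h, room temperature; fluorescence intensity.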

[12] = target: 5-hydroxytryptamine receptor 2A (Homo sapiens) (UniProt P28223); assay: 5-hydroxytryptamine receptor 2A (HTR2A) small molecule antagonists, cell-based qHTS assay (AID 1963586); note: nearly all actives have a fitted effect of over 45% in size
5-hydroxytryptamine receptor 2A (Homo sapiens), sequence (P28223 whole entry, looked up): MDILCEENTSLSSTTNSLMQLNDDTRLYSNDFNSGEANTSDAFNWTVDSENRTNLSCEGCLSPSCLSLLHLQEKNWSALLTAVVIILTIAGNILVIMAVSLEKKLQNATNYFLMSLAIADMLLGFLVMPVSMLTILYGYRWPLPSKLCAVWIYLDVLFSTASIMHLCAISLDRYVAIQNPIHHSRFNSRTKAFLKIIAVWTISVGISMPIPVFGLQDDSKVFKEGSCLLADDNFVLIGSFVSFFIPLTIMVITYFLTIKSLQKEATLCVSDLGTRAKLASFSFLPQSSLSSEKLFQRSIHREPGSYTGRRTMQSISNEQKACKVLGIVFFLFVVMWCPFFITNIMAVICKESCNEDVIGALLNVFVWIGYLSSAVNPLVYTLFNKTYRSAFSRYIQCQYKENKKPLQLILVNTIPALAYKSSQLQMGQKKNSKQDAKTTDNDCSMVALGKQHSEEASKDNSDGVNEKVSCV
Method in brief: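 CHO cells stably expressing human HTR2A were plated for 18 h at 37 C, then loaded with calcium dye for 1 h. Compounds were preincubated 5 min at room temperature before DOI (4 nM solution) was added. Kinetic fluorescence was read for 3 min.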

[13] = target: 5-hydroxytryptamine receptor 2A (Homo sapiens) (UniProt P28223); assay: 5-hydroxytryptamine receptor 2A (HTR2A) small molecule agonists, cell-based qHTS assay (AID 1963587); note: nearly all actives have a fitted effect of over 30% in size
Method in brief: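 Kinetic calcium-flux fluorescence (2 min, 1 sec intervals) after compound addition in agonist mode. HTR2A-CHO cells were cultured 18 h, then dye-loaded 1 h at 37 C.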

[14] = cAMP Responsive Elements (CRE) small molecule agonists, cell-based qHTS assay (AID 1963590)
Method in brief: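 Quantitative HTS for CRE agonists: HEK 293T CRE-bla cells, overnight plating, 3 h compound incubation at 37 C/5% CO2, then 2 h room-temperature LiveBLAzer B/G FRET substrate loading.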

[15] = target: Beta-2 adrenergic receptor (Homo sapiens) (UniProt P07550); assay: Adrenergic beta2 receptor (ADRB2) small molecule antagonists, cell-based qHTS assay (AID 1963592); note: series mostly up to about 92 µM; nearly all actives have a fitted effect of over 50% in size
Beta-2 adrenergic receptor (Homo sapiens), sequence (P07550 whole entry, looked up): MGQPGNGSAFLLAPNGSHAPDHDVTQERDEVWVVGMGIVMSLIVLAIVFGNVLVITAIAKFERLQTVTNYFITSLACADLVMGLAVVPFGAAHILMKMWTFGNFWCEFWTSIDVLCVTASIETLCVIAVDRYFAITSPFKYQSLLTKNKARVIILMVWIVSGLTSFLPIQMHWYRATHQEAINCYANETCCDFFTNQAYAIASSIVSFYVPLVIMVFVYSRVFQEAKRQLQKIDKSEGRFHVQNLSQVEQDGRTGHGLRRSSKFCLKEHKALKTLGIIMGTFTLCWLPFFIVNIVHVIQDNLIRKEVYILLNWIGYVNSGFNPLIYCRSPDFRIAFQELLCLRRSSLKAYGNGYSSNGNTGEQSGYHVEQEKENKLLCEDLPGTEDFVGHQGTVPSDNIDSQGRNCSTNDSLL
Method in brief: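 Assay format: CHO-ADRB2 cells, 18-20hr seeding at 37C/5% CO2, then compound plus 1nM isoproterenol agonist mix for 0.5hr RT. Homogeneous time-resolved fluorescence cAMP detection after 1hr, expressed as 665/615 nm ratio.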

[16] = target: D(2) dopamine receptor (Homo sapiens) (UniProt P14416); assay: Dopamine D2 receptor (DRD2) small molecule agonists, cell-based qHTS assay (AID 1963594); note: nearly all actives have a fitted effect of over 35% in size
D(2) dopamine receptor (Homo sapiens), sequence (P14416 whole entry, looked up): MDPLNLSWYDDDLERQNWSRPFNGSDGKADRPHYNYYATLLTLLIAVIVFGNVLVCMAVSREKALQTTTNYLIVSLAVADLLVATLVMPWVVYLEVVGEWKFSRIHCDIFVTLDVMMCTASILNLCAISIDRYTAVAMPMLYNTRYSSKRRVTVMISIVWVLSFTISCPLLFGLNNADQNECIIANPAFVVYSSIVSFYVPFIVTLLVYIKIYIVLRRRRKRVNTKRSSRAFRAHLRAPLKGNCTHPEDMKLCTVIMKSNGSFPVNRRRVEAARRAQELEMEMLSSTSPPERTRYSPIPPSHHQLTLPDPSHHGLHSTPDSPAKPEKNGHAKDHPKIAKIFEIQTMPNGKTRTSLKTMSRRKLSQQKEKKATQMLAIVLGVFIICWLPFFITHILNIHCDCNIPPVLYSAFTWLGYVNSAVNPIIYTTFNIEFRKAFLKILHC
Method in brief: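 cAMP accumulation in DRD2-HEK293 cells measured by HTRF after 1 h detection; compounds added 10 min before NKH477 (200nM […]) forskolin-analogue stimulation, 30 min at room temperature, with Ro20-1724 present at 0.1 mM final.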

[17] = target: D(2) dopamine receptor (Homo sapiens) (UniProt P14416); assay: Dopamine D2 receptor (DRD2) small molecule antagonists, cell-based qHTS assay (AID 1963595; active = well fitted inhibition curve with a large enough effect in the signal ratio in the repeat runs, with a control signal flat; the % refers to the signal ratio)
Method in brief: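 Readout: HTRF cAMP, cAMP-d2 competing with cellular cAMP for anti-cAMP cryptate, read after 1 h. Cells: DRD2-HEK293. Conditions: 0.1 mM Ro20-1724, 12 nM quinpirole, 200 nM NKH477, 30 min RT.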

[18] = target: Muscarinic acetylcholine receptor M1 (Homo sapiens) (UniProt P11229); assay: Cholinergic receptor muscarinic 1 (CHRM1) small molecule antagonists, cell-based qHTS assay (AID 1963588); note: nearly all actives have a fitted effect of over 40% in size
Muscarinic acetylcholine receptor M1 (Homo sapiens), sequence (P11229 whole entry, looked up): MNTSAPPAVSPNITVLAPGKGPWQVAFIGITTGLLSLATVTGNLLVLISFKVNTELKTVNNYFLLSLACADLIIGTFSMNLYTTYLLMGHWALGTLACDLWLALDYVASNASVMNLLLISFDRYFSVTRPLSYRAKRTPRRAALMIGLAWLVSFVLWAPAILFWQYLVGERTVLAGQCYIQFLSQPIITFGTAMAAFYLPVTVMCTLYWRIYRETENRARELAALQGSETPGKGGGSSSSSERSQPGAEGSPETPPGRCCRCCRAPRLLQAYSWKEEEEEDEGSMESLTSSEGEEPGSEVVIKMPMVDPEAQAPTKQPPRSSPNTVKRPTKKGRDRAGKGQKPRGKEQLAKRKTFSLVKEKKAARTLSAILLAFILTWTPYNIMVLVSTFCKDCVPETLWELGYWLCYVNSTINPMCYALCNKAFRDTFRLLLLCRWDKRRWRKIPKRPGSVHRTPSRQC
Method in brief: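 Compounds were tested at 15 concentrations in three independent runs. Dye-loaded CHRM1-CHO cells were exposed 5 min at room temperature before stimulation by acetylcholine added at 50nM. Intracellular calcium was read kinetically on FDSS for 3 min.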

[19] = cAMP Responsive Elements (CRE) small molecule antagonists, cell-based qHTS assay (AID 1963591; active = well fitted inhibition curve with a large enough effect in the signal ratio in the repeat runs, not every such curve was filed as active; the % refers to the signal ratio)
Method in brief: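 Fluorescence intensity from cleaved LiveBLAzer B/G substrate (2 h, room temperature) quantified CRE-bla activity in HEK 293T cells exposed 3 h to compound with 0.25 uM final NKH477.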

[20] = target: Muscarinic acetylcholine receptor M1 (Homo sapiens) (UniProt P11229); assay: Cholinergic receptor muscarinic 1 (CHRM1) small molecule agonists, cell-based qHTS assay (AID 1963589); note: nearly all actives have a fitted effect of over 35% in size
Method in brief: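 qHTS, 15-point titration, 3 independent runs: compounds pin-transferred onto dye-loaded CHRM1-CHO cells (human M1), calcium fluorescence followed every second to detect agonism.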

Measured: Potency

C[C@H]1O[C@H](OC2[C@@H](O)[C@@H](O)C(O)[C@H](O)[C@H]2O)[C@@H](N)C[C@@H]1N=C(N)C(=O)O (stereo partly specified)
inactive: [1] | [2] | [3] | [4] | [5] | [6] | [7] | [8] | [9] | [10] | [11] | [12] | [13] | [14] | [15] | [16] | [17]

Nc1ccccc1C(=O)O
inactive: [1] | [2] | [3] | [4] | [5] | [6] | [7] | [8] | [9] | [10] | [11] | [12] | [13] | [18] | [14] | [19] | [15] | [16] | [17]

CCCCC#N
inactive: [1] | [2] | [3] | [4] | [5] | [6] | [7] | [8] | [9] | [10] | [11] | [12] | [13] | [20] | [14] | [19] | [15] | [16] | [17]

CC(C)(C)C(=O)CCl
inactive: [1] | [2] | [3] | [4] | [5] | [6] | [7] | [8] | [9] | [10] | [11] | [12] | [18] | [20] | [14] | [19] | [15] | [16]

[CH3][Sn]([Cl])([Cl])[Cl]
inactive: [1] | [2] | [3] | [4] | [5] | [6] | [7] | [8] | [9] | [10] | [11] | [12] | [13] | [18] | [14] | [19] | [15] | [16]

NC(=O)CF
inactive: [1] | [2] | [3] | [4] | [5] | [6] | [7] | [8] | [9] | [10] | [11] | [12] | [18] | [20] | [14] | [19] | [15] | [16] | [17]

C[C@]12CCC(=O)C(O)=C1CC[C@@H]1[C@@H]2CC[C@]2(C)C(=O)CC[C@@H]12
inactive: [1] | [2] | [3] | [4] | [5] | [6] | [7] | [8] | [9] | [10] | [11] | [12] | [13] | [18] | [20] | [15] | [16] | [17]

O=C(O)c1nc(Cl)ccc1Cl
inactive: [1] | [2] | [3] | [4] | [5] | [6] | [7] | [8] | [9] | [10] | [11] | [12] | [13] | [18] | [19] | [15] | [16] | [17]
